# Laboratory results reported in the supplement of paper PMC4466140.
# Columns and labels:
# Test in all cases: SPOT peptide array binding signal intensity (averaged, normalized) (arbitrary units (background-subtracted, floor 0; scale differs between SH3 domains)); higher = stronger binding of the SH3 domain to the peptide
# CaNbp2 = target: CaNbp2
# Procedure, shortened: (§1)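 GST-SH3 fusions from four yeast species, purified on glutathione Sepharose, were incubated at 10 μg/ml overnight at 4°C on membranes of synthetic 15-mer peptides in which cysteines were replaced with serines. Binding signal is the normalized, background-subtracted spot intensity averaged over replicates, in domain-specific arbitrary units.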
# CaRvs167 = target: CaRvs167
# Procedure, shortened: as §1
# CaRvs167-3 = target: CaRvs167-3
# Procedure, shortened: as §1
# CaSho1 = target: CaSho1
# Procedure, shortened: as §1
# CaSla1-D1-D2 = target: CaSla1-D1-D2
# Procedure, shortened: as §1
# CaSla1-D3 = target: CaSla1-D3
# Procedure, shortened: as §1
# ScAbp1 = target: ScAbp1
# Procedure, shortened: as §1
# ScBbc1 = target: ScBbc1
# Procedure, shortened: as §1
# ScBem1-D1 = target: ScBem1-D1
# Procedure, shortened: as §1
# ScBzz1-D1 = target: ScBzz1-D1
# Procedure, shortened: as §1
# ScBzz1-D2 = target: ScBzz1-D2
# Procedure, shortened: as §1
# ScCyk3 = target: ScCyk3
# Procedure, shortened: as §1
# ScFus1 = target: ScFus1
# Procedure, shortened: as §1
# ScHof1 = target: ScHof1
# Procedure, shortened: as §1
# ScHse1 = target: ScHse1
# Procedure, shortened: as §1
# ScLsb1 = target: ScLsb1
# Procedure, shortened: as §1
# ScLsb2 = target: ScLsb2
# Procedure, shortened: as §1
# ScLsb3 = target: ScLsb3
# Procedure, shortened: as §1
# ScLsb4 = target: ScLsb4
# Procedure, shortened: as §1
# ScMyo3 = target: ScMyo3
# Procedure, shortened: as §1
# ScMyo5 = target: ScMyo5
# Procedure, shortened: as §1
# ScNbp2 = target: ScNbp2
# Procedure, shortened: as §1
# ScPex13 = target: ScPex13
# Procedure, shortened: as §1
# ScRvs167 = target: ScRvs167
# Procedure, shortened: as §1
# ScSho1 = target: ScSho1
# Procedure, shortened: as §1
# ScSla1-D1-D2 = target: ScSla1-D1-D2
# Procedure, shortened: as §1
# ScSla1-D3 = target: ScSla1-D3
# Procedure, shortened: as §1
# SpAbp1-D1 = target: SpAbp1-D1
# Procedure, shortened: as §1
# SpBbc1 = target: SpBbc1
# Procedure, shortened: as §1
# SpBzz1-D1 = target: SpBzz1-D1
# Procedure, shortened: as §1
# SpBzz1-D2 = target: SpBzz1-D2
# Procedure, shortened: as §1
# SpCyk3 = target: SpCyk3
# Procedure, shortened: as §1
# SpHof1 = target: SpHof1
# Procedure, shortened: as §1
# SpHof1-2 = target: SpHof1-2
# Procedure, shortened: as §1
# SpHof1-3 = target: SpHof1-3
# Procedure, shortened: as §1
# SpHse1 = target: SpHse1
# Procedure, shortened: as §1
# SpLsb1 = target: SpLsb1
# Procedure, shortened: as §1
# SpLsb4 = target: SpLsb4
# Procedure, shortened: as §1
# SpMyo1 = target: SpMyo1
# Procedure, shortened: as §1
# SpNbp2 = target: SpNbp2
# Procedure, shortened: as §1
# SpPex13 = target: SpPex13
# Procedure, shortened: as §1
# SpRvs167 = target: SpRvs167
# Procedure, shortened: as §1
# SpSla1-D1-D2 = target: SpSla1-D1-D2
# Procedure, shortened: as §1
# SpSla1-D3 = target: SpSla1-D3
# Procedure, shortened: as §1
# AgAbp1 = target: AgAbp1
# Procedure, shortened: as §1
# AgBbc1 = target: AgBbc1
# Procedure, shortened: as §1
# AgBem1-D1 = target: AgBem1-D1
# Procedure, shortened: as §1
# AgBzz1-D1 = target: AgBzz1-D1
# Procedure, shortened: as §1
# AgBzz1-D2 = target: AgBzz1-D2
# Procedure, shortened: as §1
# AgCyk3 = target: AgCyk3
# Procedure, shortened: as §1
# AgFus1 = target: AgFus1
# Procedure, shortened: as §1
# AgHof1 = target: AgHof1
# Procedure, shortened: as §1
# AgHse1 = target: AgHse1
# Procedure, shortened: as §1
# AgLsb1 = target: AgLsb1
# Procedure, shortened: as §1
# AgLsb4 = target: AgLsb4
# Procedure, shortened: as §1
# AgMyo5 = target: AgMyo5
# Procedure, shortened: as §1
# AgNbp2 = target: AgNbp2
# Procedure, shortened: as §1
# AgRvs167 = target: AgRvs167
# Procedure, shortened: as §1
# AgSho1 = target: AgSho1
# Procedure, shortened: as §1
# AgSla1-D1-D2 = target: AgSla1-D1-D2
# Procedure, shortened: as §1
# AgSla1-D3 = target: AgSla1-D3
# Procedure, shortened: as §1
# CaAbp1-D1 = target: CaAbp1-D1
# Procedure, shortened: as §1
# CaAbp1-D2 = target: CaAbp1-D2
# Procedure, shortened: as §1
# CaBbc1 = target: CaBbc1
# Procedure, shortened: as §1
# CaBem1-D1 = target: CaBem1-D1
# Procedure, shortened: as §1
# CaBzz1-D1 = target: CaBzz1-D1
# Procedure, shortened: as §1
# CaBzz1-D2 = target: CaBzz1-D2
# Procedure, shortened: as §1
# CaCyk3 = target: CaCyk3
# Procedure, shortened: as §1
# CaFus1 = target: CaFus1
# Procedure, shortened: as §1
# CaHof1 = target: CaHof1
# Procedure, shortened: as §1
# CaHse1 = target: CaHse1
# Procedure, shortened: as §1
# CaLsb1 = target: CaLsb1
# Procedure, shortened: as §1
# CaLsb4 = target: CaLsb4
# Procedure, shortened: as §1
# CaMyo5 = target: CaMyo5
# Procedure, shortened: as §1
binder,measurement,setting,value
DDEDVPPQLPTRTKS,SPOT peptide array binding signal intensity,CaNbp2,≤ 0
same,SPOT peptide array binding signal intensity,CaRvs167,1080
same,SPOT peptide array binding signal intensity,CaRvs167-3,3.5
same,SPOT peptide array binding signal intensity,CaSho1,≤ 0
same,SPOT peptide array binding signal intensity,CaSla1-D1-D2,≤ 0
same,SPOT peptide array binding signal intensity,CaSla1-D3,≤ 0
same,SPOT peptide array binding signal intensity,ScAbp1,≤ 0
same,SPOT peptide array binding signal intensity,ScBbc1,0.5
same,SPOT peptide array binding signal intensity,ScBem1-D1,≤ 0
same,SPOT peptide array binding signal intensity,ScBzz1-D1,6
same,SPOT peptide array binding signal intensity,ScBzz1-D2,22
same,SPOT peptide array binding signal intensity,ScCyk3,1
same,SPOT peptide array binding signal intensity,ScFus1,6
same,SPOT peptide array binding signal intensity,ScHof1,16.5
same,SPOT peptide array binding signal intensity,ScHse1,23.5
same,SPOT peptide array binding signal intensity,ScLsb1,576
same,SPOT peptide array binding signal intensity,ScLsb2,≤ 0
same,SPOT peptide array binding signal intensity,ScLsb3,9300
same,SPOT peptide array binding signal intensity,ScLsb4,3020
same,SPOT peptide array binding signal intensity,ScMyo3,≤ 0
same,SPOT peptide array binding signal intensity,ScMyo5,≤ 0
same,SPOT peptide array binding signal intensity,ScNbp2,≤ 0
same,SPOT peptide array binding signal intensity,ScPex13,1570
same,SPOT peptide array binding signal intensity,ScRvs167,1980
same,SPOT peptide array binding signal intensity,ScSho1,6
same,SPOT peptide array binding signal intensity,ScSla1-D1-D2,1
same,SPOT peptide array binding signal intensity,ScSla1-D3,0.5
same,SPOT peptide array binding signal intensity,SpAbp1-D1,≤ 0
same,SPOT peptide array binding signal intensity,SpBbc1,3.75
same,SPOT peptide array binding signal intensity,SpBzz1-D1,0.5
same,SPOT peptide array binding signal intensity,SpBzz1-D2,≤ 0
same,SPOT peptide array binding signal intensity,SpCyk3,≤ 0
same,SPOT peptide array binding signal intensity,SpHof1,16.8
same,SPOT peptide array binding signal intensity,SpHof1-2,7
same,SPOT peptide array binding signal intensity,SpHof1-3,6
same,SPOT peptide array binding signal intensity,SpHse1,7
same,SPOT peptide array binding signal intensity,SpLsb1,27.5
same,SPOT peptide array binding signal intensity,SpLsb4,7620
same,SPOT peptide array binding signal intensity,SpMyo1,≤ 0
same,SPOT peptide array binding signal intensity,SpNbp2,8
same,SPOT peptide array binding signal intensity,SpPex13,≤ 0
same,SPOT peptide array binding signal intensity,SpRvs167,1800
same,SPOT peptide array binding signal intensity,SpSla1-D1-D2,≤ 0
same,SPOT peptide array binding signal intensity,SpSla1-D3,3
VQPTAAPATPPRHIS,SPOT peptide array binding signal intensity,AgAbp1,≤ 0
same,SPOT peptide array binding signal intensity,AgBbc1,≤ 0
same,SPOT peptide array binding signal intensity,AgBem1-D1,≤ 0
same,SPOT peptide array binding signal intensity,AgBzz1-D1,≤ 0
same,SPOT peptide array binding signal intensity,AgBzz1-D2,≤ 0
same,SPOT peptide array binding signal intensity,AgCyk3,≤ 0
same,SPOT peptide array binding signal intensity,AgFus1,≤ 0
same,SPOT peptide array binding signal intensity,AgHof1,≤ 0
same,SPOT peptide array binding signal intensity,AgHse1,5.5
same,SPOT peptide array binding signal intensity,AgLsb1,8
same,SPOT peptide array binding signal intensity,AgLsb4,964
same,SPOT peptide array binding signal intensity,AgMyo5,≤ 0
same,SPOT peptide array binding signal intensity,AgNbp2,≤ 0
same,SPOT peptide array binding signal intensity,AgRvs167,43.6
same,SPOT peptide array binding signal intensity,AgSho1,≤ 0
same,SPOT peptide array binding signal intensity,AgSla1-D1-D2,≤ 0
same,SPOT peptide array binding signal intensity,AgSla1-D3,≤ 0
same,SPOT peptide array binding signal intensity,CaAbp1-D1,≤ 0
same,SPOT peptide array binding signal intensity,CaAbp1-D2,≤ 0
same,SPOT peptide array binding signal intensity,CaBbc1,78.6
same,SPOT peptide array binding signal intensity,CaBem1-D1,5
same,SPOT peptide array binding signal intensity,CaBzz1-D1,≤ 0
same,SPOT peptide array binding signal intensity,CaBzz1-D2,≤ 0
same,SPOT peptide array binding signal intensity,CaCyk3,≤ 0
same,SPOT peptide array binding signal intensity,CaFus1,≤ 0
same,SPOT peptide array binding signal intensity,CaHof1,≤ 0
same,SPOT peptide array binding signal intensity,CaHse1,5.25
same,SPOT peptide array binding signal intensity,CaLsb1,≤ 0
same,SPOT peptide array binding signal intensity,CaLsb4,2000
same,SPOT peptide array binding signal intensity,CaMyo5,≤ 0
same,SPOT peptide array binding signal intensity,CaNbp2,≤ 0
same,SPOT peptide array binding signal intensity,CaRvs167,462
same,SPOT peptide array binding signal intensity,CaRvs167-3,≤ 0
same,SPOT peptide array binding signal intensity,CaSho1,≤ 0
same,SPOT peptide array binding signal intensity,CaSla1-D1-D2,≤ 0
same,SPOT peptide array binding signal intensity,CaSla1-D3,≤ 0
same,SPOT peptide array binding signal intensity,ScAbp1,≤ 0
same,SPOT peptide array binding signal intensity,ScBbc1,1.75
same,SPOT peptide array binding signal intensity,ScBem1-D1,≤ 0
same,SPOT peptide array binding signal intensity,ScBzz1-D1,≤ 0
same,SPOT peptide array binding signal intensity,ScBzz1-D2,≤ 0
same,SPOT peptide array binding signal intensity,ScCyk3,≤ 0
same,SPOT peptide array binding signal intensity,ScFus1,≤ 0
same,SPOT peptide array binding signal intensity,ScHof1,0.5
same,SPOT peptide array binding signal intensity,ScHse1,≤ 0
same,SPOT peptide array binding signal intensity,ScLsb1,14.5
same,SPOT peptide array binding signal intensity,ScLsb2,≤ 0
same,SPOT peptide array binding signal intensity,ScLsb3,6740
same,SPOT peptide array binding signal intensity,ScLsb4,1970
same,SPOT peptide array binding signal intensity,ScMyo3,≤ 0
same,SPOT peptide array binding signal intensity,ScMyo5,≤ 0
same,SPOT peptide array binding signal intensity,ScNbp2,≤ 0
same,SPOT peptide array binding signal intensity,ScPex13,4
same,SPOT peptide array binding signal intensity,ScRvs167,1040
same,SPOT peptide array binding signal intensity,ScSho1,4.75
same,SPOT peptide array binding signal intensity,ScSla1-D1-D2,≤ 0
same,SPOT peptide array binding signal intensity,ScSla1-D3,≤ 0
same,SPOT peptide array binding signal intensity,SpAbp1-D1,≤ 0
same,SPOT peptide array binding signal intensity,SpBbc1,≤ 0
same,SPOT peptide array binding signal intensity,SpBzz1-D1,≤ 0
